Hit rate of the full screen: of about 48,000 compounds, about 13,000 (27%) showed an effect of 50% or more. The list shows a part of the results.

The test system of this experiment is Wolbachia pipientis. In words: Anti-Wolbachia Cell-Based Screen. It is filed as functional. The settings on record: 5 µM. Also on record: scale not given: in the data most compounds retested in dose-response had high values.
Take `COCCc1noc(CN2CCC3(CCCO3)CCC2=O)n1` (stereo not drawn): the “Percent Effect” value was determined as -3.143%.
Under `COc1cc2c(cc1OC)S(=O)(=O)N(Cc1cnn(C)c1)C2=O` stands -5.179%.
Under `Cc1cc(C)nc(NCc2cc3n(n2)CCCN(C(=O)C2CCC2)C3)n1` stands 104.2%; under `Cn1nc2c(cc1=O)CN(Cc1nc(-c3ccoc3)no1)CC2`, -6.043%; under `CC(C)c1nn(C)c(N(C)C)c1CNCc1cccc(CN(C)C)c1.Cl`, -0.8074%.
Under `CCOc1ccc2nc(CN3CCC(CN)C3)ccc2c1` (stereo not drawn) stands 6.34%; under `O=C(Cn1nc(-c2ccc(F)cc2)oc1=O)Nc1ccccc1`, -16.04%.
Take `Cc1n[nH]c(C)c1C1CCCN1C(=O)c1cc(Br)c[nH]1` (stereo not drawn): the “Percent Effect” value is 3.439%.
Turning to `CNS(=O)(=O)c1ccc(CNC(=O)c2cc(C)no2)cc1`, the “Percent Effect” value is 3.551%.
Under `Cc1cc(C(=O)N[C@H]2CC[C@@]3(CCC(=O)N3CC3CC3)CC2)no1` stands -41.45%; under `Cn1cncc1CN1CC[C@](C)(O)[C@@H](Oc2cccc(F)c2)C1`, 104.7%.
On to `O=C(O)C(F)(F)F.O=C(c1c[nH]cn1)N1CCC(F)(F)C2(CCN(c3cccc(F)c3)C2)C1` (stereo not drawn), for which the “Percent Effect” value worked out at -14.3%.
Consider `COCCN1CCN(c2nc(O)cc(Cc3ccccc3F)n2)CC1`, for which the “Percent Effect” value is given as 126.9%.
Next, `CCC(O)CN(c1ccccc1)S(=O)(=O)c1cnc(C)s1` (stereo not drawn): -3.963%; `Cc1cc(N2CCCN(c3ccnc(C)c3)CC2)ccn1`: 10.82%.
Under `CC(C)OCCC(=O)Nc1cc(C(=O)N(C)C(C)C)ccc1Cl` stands -18.48%; under `Cc1ccc(NC2CCN(C(=O)COCC3CC3)CC2)nn1`, 115.7%.
Next, `CCc1nccn1C1CCCN(C(=O)c2ccc3nncn3c2)C1` (stereo not drawn): -7.143%; `COCCN1CCc2cc(C(=O)NCC3CC3)c(NC(C)C)nc2CC1.O=C(O)C(F)(F)F.O=C(O)C(F)(F)F`: -15.94%.
Regarding `Cn1cc2c(n1)C(COCC1CC1)CN(Cc1ccsc1)C2` (stereo not drawn), the “Percent Effect” value was found to be -15.61%.
Turning to `O=C(CCn1cncn1)NCCOc1cccc(Cl)c1`, the “Percent Effect” value turned out to be 114.1%.
Under `CN(C)CC1CN(Cc2coc(-c3ccccc3Cl)n2)CCO1` (stereo not drawn) stands -0.3444%; under `CNC(=O)c1cccc(NC(=O)NC(C)c2cc(C)oc2C)c1C` (stereo not drawn), -16.36%; under `CN1CC2(CCN(Cc3cccnc3)CC2)c2cccc(F)c21.Cl`, 16.02%.
Take `CCS(=O)(=O)N1CCC(c2nnc(CN3CCCCCC3)n2C)CC1`: the “Percent Effect” value is -3.352%.
Under `O=C(c1ccc[nH]1)N1CCc2nnc(Cn3cccn3)n2CC1` stands 121.3%.
For `CC(C)OCCSCc1nnc(-c2cccc(F)c2)o1`, the “Percent Effect” value is reported as -1.35%.
Next, `c1csc(-c2nc(CN3CCOC(Cn4cncn4)C3)cs2)c1` (stereo not drawn): -0.6055%; `CN(C)C1CCN(C(=O)NCc2ccccc2Cn2cncn2)CC1`: -21.25%.
Under `COc1ccc(Cl)cc1CS(=O)(=O)Cc1noc(C)n1` stands 18.18%; under `O=C(CCNC(=O)c1ccc(Cl)cc1)NCc1nc(C2CC2)no1`, -6.02%.
In the case of `CC(C)(C)c1noc(OCC(=O)NC2CCCC2)n1`, the “Percent Effect” value is -14.46%.
Under `CCCN1CCC(NCc2cccc(CN3CCOC(C)C3)c2)CC1` (stereo not drawn) stands 27.7%.
Next, `CC(C1CC1)N(C)Cc1nnc(-c2ccco2)o1` (stereo not drawn): -0.554%; `Cc1c(C(=O)NC(CN2CCCC2=O)c2ccccc2)cnn1C` (stereo not drawn): -6.718%; `CCNC(=O)Cn1ncc(N(C)CCc2ccccc2)cc1=O`: 6.09%.
Under `Cc1nc(CN2CCC3(CCN(C(=O)c4ccoc4C)CC3)C2)cs1.O=C(O)C(F)(F)F` stands 2.621%; under `COCCNc1ccc(CNC(=O)C2COc3ccccc32)cc1` (stereo not drawn), -1.749%; under `CN(Cc1ccccn1)C(=O)[C@H]1CO[C@H]2CCN(CC3CC3)C[C@H]2C1.O=C(O)C(F)(F)F.O=C(O)C(F)(F)F`, 99.36%.
Regarding `Cc1cc(C2CCCN2Cc2nc(-c3ccco3)no2)on1` (stereo not drawn), the “Percent Effect” value is reported as 9.843%.
Under `O=S(=O)(NCCc1c[nH]c2ccc(F)cc12)C1CCOCC1` stands -14.21%; under `CCc1nc(CNCC2CCCN2c2cccnn2)no1` (stereo not drawn), 94.84%.
Next, `Cc1ncnc2c1CCN(c1cc(C(F)(F)F)ncn1)CC2`: -23.9%; `Cc1ccc(CNCc2nnc3n2CCCC3C(F)(F)F)s1` (stereo not drawn): -0.9896%.
For `CCOc1cc2c(cc1CN1CCC3(CCCNC3=O)C1)CCC2` (stereo not drawn), the “Percent Effect” value amounted to 106.5%.
Under `CC(C)(C)CC(=O)NCCn1nc(C2CCNC2)c2cccnc21.Cl` (stereo not drawn) stands 117.2%.
Regarding `CCCn1ncc(C2CC(=O)NCc3nc4cc(C)ccn4c32)c1C` (stereo not drawn), the “Percent Effect” value is 7.732%.
For `Cc1nn(C)c(Cl)c1C1CCCN1C(=O)c1ccc(O)nc1` (stereo not drawn), the “Percent Effect” value is 94.29%.
As for `Cc1c(C(C)NC(=O)Nc2ccc(F)c(F)c2)cnn1C` (stereo not drawn), the “Percent Effect” value is recorded as 0.41%.
Next, `CCN(C)CC(=O)N1CCC(c2cc(N3CCOCC3)nc(C)n2)CC1`: 25.94%.
Next, `COCCN(Cc1sccc1C)C(=O)C1CCCN(C(N)=O)C1` (stereo not drawn): 10.64%.
As for `COCCN1CCCC12CCN(Cc1cncn1C)CC2.O=C(O)C(F)(F)F.O=C(O)C(F)(F)F`, the “Percent Effect” value amounted to -4.301%.
Next, `NC1CCCN(Cc2cccc(C(F)(F)F)c2)C1=O` (stereo not drawn): 110.9%; `c1csc(N2CCCN(Cc3nc(C4CC4)no3)CC2)n1`: -5.415%; `Cc1nc(CN(C)C2CCN(CC3CCC3)C2)no1` (stereo not drawn): 98.61%.
Under `COc1c(C2CCCN2C(=O)c2cnc(C)cn2)c(C)nn1C` (stereo not drawn) stands 86.16%; under `Cc1cc(C(=O)NC2CCCN(c3ccccc3)C2=O)on1` (stereo not drawn), -7.232%; under `NC(=O)c1ccc(OCC(=O)NC2CCc3c(F)cccc32)cc1` (stereo not drawn), -9.741%.
Under `CCn1c(C)cc(C(=O)N2CCCC(n3nc(C)nc3C)C2)c1C` (stereo not drawn) stands -3.865%; under `Cc1ccc(N2CCC(C(O)c3cccs3)CC2)nn1` (stereo not drawn), 12.98%; under `CCOc1cccc(CNC(=O)NCC(O)c2cccc(F)c2)c1` (stereo not drawn), 5.413%.
`c1cn2c(n1)CO[C@@H](CNCc1ccc3c(c1)OCO3)C2`: the “Percent Effect” value worked out at -4.812%.
Under `CNC(=O)N1CCC(NC(=O)c2cnn(C)c2)CC1` stands 87.43%; under `CN(C)C(=O)COCC1CN(Cc2cccs2)Cc2ncn(C)c21.O=C(O)C(F)(F)F.O=C(O)C(F)(F)F` (stereo not drawn), 100.2%.
Under `CN(Cc1cc2n(n1)CCCNC2)Cc1ccno1` stands -18.26%; under `Cc1ccc(NC(=O)NC(C)C(=O)N2CCS(=O)(=O)CC2)cc1` (stereo not drawn), -2.937%; under `CC(C)c1nc(CN(C)CC2CCN(CCO)CC2)no1`, -11.77%.
Next, `CC(Cn1cncn1)NC(=O)NCC(C)(C)Cc1ccccc1` (stereo not drawn): -14.88%.

Values taken from ChEMBL document CHEMBL3988442, “University of Dundee, Small-Polar-MMV Screening Library” (2021).
